Hit rate of the full screen: of about 310,000 compounds, about 14,000 (4.5%) showed an effect of 50% or more. Effects have a minus sign here. This excerpt belongs to a sample that is enriched for strong results.
Target: human ether-à-go-go-related gene (hERG) potassium channel (human, UniProt Q12809)
Assay: primary screen, population patch clamp on CHO cells stably expressing hERG; higher = less effect of the substance
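Also: peak tail current of the secondary pulse compared with the same well before compound.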

Chain of human ether-à-go-go-related gene (hERG) potassium channel (Q12809 whole entry, looked up): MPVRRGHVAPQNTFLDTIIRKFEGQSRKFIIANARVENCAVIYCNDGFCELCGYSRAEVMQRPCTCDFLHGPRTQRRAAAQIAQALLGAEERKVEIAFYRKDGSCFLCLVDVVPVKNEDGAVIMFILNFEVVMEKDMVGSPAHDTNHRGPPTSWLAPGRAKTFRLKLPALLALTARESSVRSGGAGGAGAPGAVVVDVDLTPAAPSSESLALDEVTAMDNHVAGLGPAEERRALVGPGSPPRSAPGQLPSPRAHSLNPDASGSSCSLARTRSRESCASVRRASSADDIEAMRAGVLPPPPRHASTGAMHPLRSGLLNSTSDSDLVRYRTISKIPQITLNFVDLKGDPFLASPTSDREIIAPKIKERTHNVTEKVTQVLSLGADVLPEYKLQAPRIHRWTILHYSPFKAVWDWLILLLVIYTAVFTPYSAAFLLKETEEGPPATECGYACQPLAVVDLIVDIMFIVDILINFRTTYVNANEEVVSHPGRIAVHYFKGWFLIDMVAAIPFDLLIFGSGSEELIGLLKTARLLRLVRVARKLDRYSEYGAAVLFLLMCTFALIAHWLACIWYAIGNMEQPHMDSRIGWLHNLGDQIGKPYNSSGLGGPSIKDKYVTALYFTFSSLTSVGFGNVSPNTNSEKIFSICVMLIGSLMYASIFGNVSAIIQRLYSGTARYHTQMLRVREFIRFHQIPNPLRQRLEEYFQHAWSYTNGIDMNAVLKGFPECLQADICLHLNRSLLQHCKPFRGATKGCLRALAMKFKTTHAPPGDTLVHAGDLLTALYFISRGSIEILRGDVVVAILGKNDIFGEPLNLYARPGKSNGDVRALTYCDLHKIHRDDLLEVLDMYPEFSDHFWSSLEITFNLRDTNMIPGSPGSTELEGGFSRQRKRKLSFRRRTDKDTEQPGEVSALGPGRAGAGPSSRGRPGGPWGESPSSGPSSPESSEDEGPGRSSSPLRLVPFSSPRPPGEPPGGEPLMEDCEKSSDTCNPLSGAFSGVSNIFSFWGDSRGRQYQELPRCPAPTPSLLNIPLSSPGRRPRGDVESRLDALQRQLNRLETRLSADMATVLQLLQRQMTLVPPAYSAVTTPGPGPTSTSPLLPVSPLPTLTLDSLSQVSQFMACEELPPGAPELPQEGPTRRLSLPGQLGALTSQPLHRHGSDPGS

Compound | hERG current change (%, negative = inhibition) at 10uM
CCOc1cnc(-c2c(-c3ccccc3Cl)noc2C)o1 | -3.56%
CCC(C(=O)N1CCN(c2ncccn2)CC1)c1ccccc1 (stereo not shown) | -0.742%
Cc1c(NC(=O)CN2C(=O)c3ccc([N+](=O)[O-])cc3C2=O)c(=O)n(-c2ccccc2)n1C | 8.89%
COc1ccc(C2C(=O)N(C3CCCCC3)CC(=O)N2Cc2ccco2)cc1 (stereo not shown) | -53.7%
CC(C)CCNC(=O)Cn1c(=O)oc2cc(S(=O)(=O)N3CC(C)CC(C)C3)ccc21 (stereo not shown) | 13.3%
CCOC(=O)N1CCN(C(=O)c2cc3c(-c4cccc(OC)c4)nn(C)c3s2)CC1 | -35.6%
CCOc1ccc(NC(=O)C(C)NC(=O)c2ccccc2Cl)cc1S(=O)(=O)N1CCCC1 (stereo not shown) | -14.3%
O=[N+]([O-])c1ccc(N2CCC(=NOCc3ccc(Cl)cc3)CC2)cc1 | -54.5%
O=C(O)CCc1nn2c3ccccc3nc2n(Cc2ccccc2)c1=O | 36.2%
O=C(Nc1ccc(F)cc1F)C1CCN(c2ncnc3c2sc2cccc(F)c23)CC1 | 3.98%
NNC(=O)c1ccc(COCC(F)(F)C(F)F)cc1 | 14.5%
CCOC(=O)N1CCC(N2CCCC(C(=O)c3ccccc3OC)C2)CC1 (stereo not shown) | -67.7%
COc1ccc(C2C(C#N)=C(C)NC3=C2C(=O)CC(C)(C)C3)c(OC)c1 (stereo not shown) | -6.3%
CC(C)c1ccccc1OCCNC(=O)c1cccnc1 | -1.33%
COCCNC(=O)c1ccc2c(=O)n(Cc3ccco3)c(SCC(=O)NC3CCCCC3)nc2c1 | -47.1%
C/C(CC(=O)Nc1ccc2c(c1)OCO2)=N\NC(=O)OC(C)(C)C | -5.1%
O=C(c1cccc(S(=O)(=O)N2CCOCC2)c1)N(CCO)Cc1ccccc1 | -19.8%
COCC(=O)N1CCC(Oc2ccc(C(=O)NCc3cc(C(C)C)no3)cc2)CC1 | -2.22%
CCOC(=O)c1ccc(NC(=S)N(CCCN2CCCCCC2)Cc2ccco2)cc1 | -73.7%
CN(C)CCCN(C(=O)c1ccc(S(=O)(=O)N2CCCCCC2)cc1)c1nc2cc3c(cc2s1)OCCO3.Cl | -59.7%
CCOC(=O)C1(C)C=C(Nc2ccccc2)C(=O)N1c1ccccc1 (stereo not shown) | 25.7%
COc1ccc(OCC(O)CN2CCc3ccccc3C2)cc1.Cl (stereo not shown) | -33.1%

Compound | hERG current change (%, negative = inhibition) at 10uM
CC(=O)N1CC(C)Oc2ccc(S(=O)(=O)Nc3ccc(Cl)cn3)cc21 (stereo not shown) | 3.04%
O=C(NCCc1cccc(F)c1)/C(=C/c1cccnc1)NC(=O)c1ccccc1 | -36.4%
CCCCCCNc1cc2n(c(=O)n1)CCc1cc(OC)c(OC)cc1-2 | -46.7%
Cc1ccc(NS(=O)(=O)c2ccc(C(=O)N3CC(C)OC(C)C3)cc2)cc1 (stereo not shown) | 14.2%
CN(CCc1cnn(C)c1)Cc1cn(C)nc1-c1ccccc1F | 9.85%
COc1ccc(N2CCN(C(=O)Nc3ccccc3Cl)CC2)cc1 | 4.49%
CN1CCN(c2ccc(NC(=O)c3ccc([N+](=O)[O-])o3)cc2Cl)CC1 | -57.3%
CCn1c(SCC(=O)N2CCCCC2)nc(O)cc1=O | -7.46%
CCOC(=O)C1=C(C)N(CCCC(=O)O)C(=O)NC1c1ccccc1OS(=O)(=O)c1ccc(C)cc1 (stereo not shown) | -15.2%
COC(=O)c1cccc(C(=O)N2CCCC(C(=O)c3cc(F)ccc3F)C2)c1 (stereo not shown) | -21%
Cc1ccc2[nH]c(=O)c(CN(C(=O)c3cccc([N+](=O)[O-])c3)C(C)C)cc2c1 | -50.5%
COc1ccc(F)cc1C(=O)C1CCCN(Cc2cn(C)c3ccccc23)C1 (stereo not shown) | -39.5%
CCn1c(SCC(=O)Nc2cccc(C)c2)nc2nc3c(cc2c1=O)COC(C)(C)C3 | -23.1%
O=C(N/N=C/c1cn(-c2ccccc2)nc1-c1cc2ccccc2o1)c1c[nH]c2ccccc12 | 13.2%
COc1cccc2c1[C@@H]1CN(CCCCn3c(=O)[nH]c4c(sc5ncc(-c6ccccc6)nc54)c3=O)C[C@@H]1CO2.Cl | -67.6%
O=C(NCc1ccccc1)C1CCCN(S(=O)(=O)c2ccc(-n3cnnn3)cc2)C1 (stereo not shown) | 2.94%
FC(F)(F)c1cccc(Cc2noc(CN3CCCC3)n2)c1 | 15.6%
CN1CCN(CCCN(Cc2ccco2)C(=S)Nc2ccc(Cl)cc2)CC1 | -69.6%
Cc1ccsc1-c1nc(C(N)=O)c2[nH]c(=O)n(-c3ccc(Cl)cc3)c2n1 | 1.51%
CCC(C(=O)NCc1ccco1)n1nc(C)c2c(C)n(-c3ccccc3)nc2c1=O (stereo not shown) | -8.91%
CCOc1cc(C2NC(=O)NC(C)=C2C(C)=O)cc(Cl)c1OCC(=O)O (stereo not shown) | 5.35%
